Measurements published in the supplement of paper PMC10849652.
Of roughly 7,900 targets only a part is listed; those with a hit were picked by preference. About 0.6% of all pairs of compound and target were hits.

Columns and labels:
Experiment in all cases: log2 fold change, soluble protein after heating vs DMSO (PISA); higher = thermal stabilisation; K562 cells, 10 uM, 30 min; active = over 0.2 and 3.5 SD of the protein, either way, in both replicates (recomputed)
[1] = compound: CC[C@@H]1C(=O)N(C)c2cnc(Nc3ccc(C(=O)NC4CCN(C)CC4)cc3OC)nc2N1C1CCCC1
Summary of the method: (§1)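 Soluble protein was defined as the supernatant after 21,000xg for 90 min. It came from K562 cells at 2×10^6 cells/mL given 10 μM compound for 30 min, heated in aliquots for 3 min across 48°C-58°C, pooled, and extracted in PBS with 0.5% NP-40 at 4°C, and was quantified by TMTpro 16plex LC-MS/MS with equalised channel sums. Thermal stability against control samples, from duplicates, is reported as log2 fold change.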

volasertib = compound: CC[C@@H]1C(=O)N(C)c2cnc(Nc3ccc(C(=O)N[C@H]4CC[C@H](N5CCN(CC6CC6)CC5)CC4)cc3OC)nc2N1C(C)C [volasertib]
Summary of the method: as §1

[2] = compound: CC[C@H](C)N1C=C(C2=C(C=C(C=C21)C3=CN=C(C=C3)N4CCNCC4)C(=O)NCC5=C(C=C(NC5=O)C)C)C
Summary of the method: as §1

epoxomicin = compound: CC[C@H](C)[C@@H](C(=O)N[C@@H]([C@@H](C)O)C(=O)N[C@@H](CC(C)C)C(=O)[C@]1(CO1)C)NC(=O)[C@H]([C@@H](C)CC)N(C)C(=O)C [epoxomicin]
Summary of the method: as §1

[3] = compound: CCn1c(C(=O)N(C2CC2)C2CC2)cc2c3c(ncn3C)c(Nc3cc(C)n(C)n3)nc21
Summary of the method: as §1

[4] = compound: CCn1cc(-c2ccnc3[nH]c(-c4cccc(CN(C)C)c4)cc23)c(-c2ccc(NC(=O)N(C)C)cc2)n1
Summary of the method: as §1

[5] = compound: CN(C)CC(=O)Nc1ccc2[nH]c(=O)c3ccccc3c2c1
Summary of the method: as §1

rosiglitazone = compound: CN(CCOC1=CC=C(C=C1)C[C@H]2C(=O)NC(=O)S2)C3=CC=CC=N3 (racemic) [rosiglitazone]
Summary of the method: as §1

[6] = compound: CN1C2=C(C3=C1C(=O)N(N=C3)CC4=CC(=CC=C4)N)SC(=C2)S(=O)C
Summary of the method: as §1

[7] = compound: CN1CCC(CNc2ccc3ncc(-c4cccc(OC(F)(F)F)c4)n3n2)CC1
Summary of the method: as §1

saracatinib = compound: CN1CCN(CCOc2cc(OC3CCOCC3)c3c(Nc4c(Cl)ccc5c4OCO5)ncnc3c2)CC1 [saracatinib]
Summary of the method: as §1

sotrastaurin = compound: CN1CCN(c2nc(C3=C(c4c[nH]c5ccccc45)C(=O)NC3=O)c3ccccc3n2)CC1 [sotrastaurin]
Summary of the method: as §1

alvocidib = compound: CN1CC[C@H](c2c(O)cc(O)c3c(=O)cc(-c4ccccc4Cl)oc23)[C@H](O)C1 [alvocidib]
Summary of the method: as §1

Tubastatin A = compound: CN1CCc2c(c3ccccc3n2Cc2ccc(C(=O)NO)cc2)C1 [Tubastatin A]
Summary of the method: as §1

[8] = compound: CNC(=O)C1=CC=CC=C1NC2=NC(=NC=C2Cl)NC3=C(C=C(C=C3)N4CCOCC4)OC
Summary of the method: as §1

defactinib = compound: CNC(=O)c1ccc(Nc2ncc(C(F)(F)F)c(NCc3nccnc3N(C)S(C)(=O)=O)n2)cc1 [defactinib]
Summary of the method: as §1

rucaparib = compound: CNCc1ccc(-c2[nH]c3cc(F)cc4c3c2CCNC4=O)cc1 [rucaparib]
Summary of the method: as §1

[9] = compound: CNc1nc(-c2ccc3c(N)n[nH]c3c2)cc(N2C[C@@H](C(=O)NC3CCCCC3)CC[C@H]2C)n1
Summary of the method: as §1

encorafenib = compound: COC(=O)N[C@@H](C)CNc1nccc(-c2cn(C(C)C)nc2-c2cc(Cl)cc(NS(C)(=O)=O)c2F)n1 [encorafenib]
Summary of the method: as §1

[10] = compound: COC(=O)[C@H](CCSC)NC(=O)C1=C(C=C(C=C1)NC[C@H](CS)N)C2=CC=CC=C2
Summary of the method: as §1

Measured: log2 fold change

POM121 (UniProt Q96HA1)
UniProt Q96HA1, sequence (Q96HA1 whole entry, looked up): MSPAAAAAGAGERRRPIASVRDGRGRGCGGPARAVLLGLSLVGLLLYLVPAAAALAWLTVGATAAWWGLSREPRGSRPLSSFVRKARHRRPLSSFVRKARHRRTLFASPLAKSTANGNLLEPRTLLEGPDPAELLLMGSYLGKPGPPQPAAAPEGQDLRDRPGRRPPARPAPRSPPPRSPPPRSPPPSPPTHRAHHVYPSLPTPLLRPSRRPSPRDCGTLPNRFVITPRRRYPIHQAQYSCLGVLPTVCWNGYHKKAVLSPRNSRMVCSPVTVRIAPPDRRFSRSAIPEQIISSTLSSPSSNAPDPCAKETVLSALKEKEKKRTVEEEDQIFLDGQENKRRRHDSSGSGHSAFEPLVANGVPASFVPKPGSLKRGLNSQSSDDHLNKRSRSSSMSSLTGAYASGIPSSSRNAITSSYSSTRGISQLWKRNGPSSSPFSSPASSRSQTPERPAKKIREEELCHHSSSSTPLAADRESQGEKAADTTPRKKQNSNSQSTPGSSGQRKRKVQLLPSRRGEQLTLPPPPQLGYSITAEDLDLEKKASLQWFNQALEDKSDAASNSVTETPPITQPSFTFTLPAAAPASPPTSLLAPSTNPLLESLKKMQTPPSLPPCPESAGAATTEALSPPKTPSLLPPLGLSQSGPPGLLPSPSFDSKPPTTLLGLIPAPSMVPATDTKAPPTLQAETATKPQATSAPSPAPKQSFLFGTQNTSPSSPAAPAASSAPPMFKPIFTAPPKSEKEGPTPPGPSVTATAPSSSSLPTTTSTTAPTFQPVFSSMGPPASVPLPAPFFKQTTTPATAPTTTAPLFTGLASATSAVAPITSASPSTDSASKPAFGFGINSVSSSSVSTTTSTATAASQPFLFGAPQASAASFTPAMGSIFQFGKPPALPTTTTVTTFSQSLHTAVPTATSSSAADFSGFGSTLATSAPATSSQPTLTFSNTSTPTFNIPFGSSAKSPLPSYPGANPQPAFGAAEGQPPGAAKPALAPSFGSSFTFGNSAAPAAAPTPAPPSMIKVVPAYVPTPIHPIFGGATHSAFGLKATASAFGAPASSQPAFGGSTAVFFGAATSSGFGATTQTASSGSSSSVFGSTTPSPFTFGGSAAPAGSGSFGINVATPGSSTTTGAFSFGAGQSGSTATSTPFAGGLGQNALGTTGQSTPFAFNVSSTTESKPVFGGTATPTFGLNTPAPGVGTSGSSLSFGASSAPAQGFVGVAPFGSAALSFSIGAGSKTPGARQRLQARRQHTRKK
inactive: [1] -0.017 | volasertib -0.027 | [2] 0.056 | epoxomicin -0.062 | [3] -0.037 | [4] 0.03 | [5] -0.071 | rosiglitazone 0.001 | [6] 0.137 | [7] -0.149 | saracatinib -0.043 | sotrastaurin -0.024 | alvocidib 0.023 | Tubastatin A 0.083 | [8] 0.126 | defactinib 0.045 | rucaparib 0.069 | [9] 0 | encorafenib 0.075 | [10] -0.002

PMPCA (UniProt Q10713)
UniProt Q10713, sequence (Q10713 whole entry, looked up): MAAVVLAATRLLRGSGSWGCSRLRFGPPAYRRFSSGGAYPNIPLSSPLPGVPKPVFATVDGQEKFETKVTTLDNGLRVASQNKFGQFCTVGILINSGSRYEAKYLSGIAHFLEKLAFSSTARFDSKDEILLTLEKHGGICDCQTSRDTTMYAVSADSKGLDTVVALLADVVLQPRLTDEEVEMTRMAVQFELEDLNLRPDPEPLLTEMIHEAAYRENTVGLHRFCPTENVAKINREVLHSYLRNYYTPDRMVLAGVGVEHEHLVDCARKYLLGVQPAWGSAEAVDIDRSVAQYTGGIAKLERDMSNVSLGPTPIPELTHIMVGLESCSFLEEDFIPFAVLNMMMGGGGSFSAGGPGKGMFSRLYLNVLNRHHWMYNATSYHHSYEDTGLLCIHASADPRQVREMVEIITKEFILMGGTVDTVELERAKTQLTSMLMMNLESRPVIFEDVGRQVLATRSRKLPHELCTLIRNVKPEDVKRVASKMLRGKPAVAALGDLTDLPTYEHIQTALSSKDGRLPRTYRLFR
inactive: [1] 0.018 | volasertib 0.158 | [2] 0.021 | epoxomicin 0.029 | [3] 0.016 | [4] -0.095 | [5] 0.013 | rosiglitazone 0.024 | [6] -0.124 | [7] 0.138 | saracatinib -0.026 | sotrastaurin -0.007 | alvocidib -0.101 | Tubastatin A -0.007 | [8] 0.007 | defactinib -0.086 | rucaparib -0.022 | [9] 0.052 | encorafenib -0.027 | [10] -0.022

PDLIM7 (UniProt Q9NR12)
active: volasertib -0.24
inactive: [1] -0.084 | [2] 0.012 | epoxomicin 0.013 | [3] -0.053 | [4] -0.064 | [5] 0.039 | rosiglitazone 0.039 | [6] 0.023 | [7] -0.021 | saracatinib 0.002 | sotrastaurin 0.016 | alvocidib -0.032 | Tubastatin A -0.022 | [8] -0.014 | defactinib -0.083 | rucaparib 0.002 | [9] -0.013 | encorafenib 0.021 | [10] -0.021

RAB11FIP1 (UniProt Q6WKZ4)
active: [7] -0.373
inactive: [1] -0.07 | volasertib -0.105 | [2] 0.023 | epoxomicin 0.122 | [3] 0.015 | [4] -0.063 | [5] 0.021 | rosiglitazone 0.018 | [6] -0.017 | saracatinib 0.021 | sotrastaurin -0.094 | alvocidib -0.028 | Tubastatin A 0.005 | [8] 0.045 | defactinib -0.16 | rucaparib -0.012 | [9] -0.043 | encorafenib 0.052 | [10] -0.019

PPIL2 (UniProt Q13356)
active: volasertib -0.599
inactive: [1] -0.196 | [2] 0.159 | epoxomicin 0.142 | [3] -0.098 | [4] -0.031 | [5] 0.08 | rosiglitazone 0.043 | [6] -0.019 | [7] -0.022 | saracatinib -0.02 | sotrastaurin -0.096 | alvocidib -0.093 | Tubastatin A 0.069 | [8] -0.023 | defactinib -0.194 | rucaparib 0.073 | [9] 0.067 | encorafenib 0.047 | [10] -0.065

PRKCD (UniProt Q05655)
UniProt Q05655, sequence (Q05655 whole entry, looked up): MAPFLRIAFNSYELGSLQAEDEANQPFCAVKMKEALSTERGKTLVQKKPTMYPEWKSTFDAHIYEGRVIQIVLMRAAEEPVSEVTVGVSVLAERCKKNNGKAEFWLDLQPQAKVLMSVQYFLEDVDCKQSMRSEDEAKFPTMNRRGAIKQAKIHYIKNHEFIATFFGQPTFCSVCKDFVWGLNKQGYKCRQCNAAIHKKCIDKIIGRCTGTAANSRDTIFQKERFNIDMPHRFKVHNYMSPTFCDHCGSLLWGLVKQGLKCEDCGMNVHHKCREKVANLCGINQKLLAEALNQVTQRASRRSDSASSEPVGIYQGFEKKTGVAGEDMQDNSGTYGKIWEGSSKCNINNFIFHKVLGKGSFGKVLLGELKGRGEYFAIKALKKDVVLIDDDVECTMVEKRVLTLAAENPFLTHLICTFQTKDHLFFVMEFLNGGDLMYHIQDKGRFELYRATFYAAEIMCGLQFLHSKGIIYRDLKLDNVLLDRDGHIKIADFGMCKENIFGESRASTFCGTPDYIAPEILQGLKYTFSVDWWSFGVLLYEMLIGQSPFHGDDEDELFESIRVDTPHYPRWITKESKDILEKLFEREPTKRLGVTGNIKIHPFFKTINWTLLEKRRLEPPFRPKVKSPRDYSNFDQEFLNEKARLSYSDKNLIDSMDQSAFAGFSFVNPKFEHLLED
inactive: [1] 0.036 | volasertib -0.073 | [2] 0.031 | epoxomicin -0.003 | [3] 0.005 | [4] -0.067 | [5] -0.009 | rosiglitazone 0.062 | [6] -0.05 | [7] -0.159 | saracatinib -0.026 | alvocidib -0.1 | Tubastatin A -0.007 | [8] 0.002 | defactinib -0.002 | rucaparib -0.031 | [9] -0.033 | encorafenib -0.029 | [10] -0.024
active: sotrastaurin -0.256

PHF5A (UniProt Q7RTV0)
UniProt Q7RTV0, sequence (Q7RTV0 whole entry, looked up): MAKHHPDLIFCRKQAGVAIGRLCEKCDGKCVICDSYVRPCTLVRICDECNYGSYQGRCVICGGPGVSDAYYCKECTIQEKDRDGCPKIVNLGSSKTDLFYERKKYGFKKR
inactive: [1] 0.013 | volasertib 0.065 | [2] -0.061 | epoxomicin 0.051 | [3] 0.014 | [4] 0.087 | [5] -0.063 | rosiglitazone -0.062 | [6] -0.017 | [7] 0.017 | saracatinib 0.069 | sotrastaurin 0.047 | alvocidib 0.045 | Tubastatin A -0.027 | [8] 0.05 | defactinib 0.141 | rucaparib 0.04 | [9] -0.086 | encorafenib -0.017 | [10] 0.023

PEX11B (UniProt O96011)
inactive: [1] 0.071 | volasertib -0.018 | [2] -0.038 | epoxomicin -0.013 | [3] 0.006 | [4] 0.04 | [5] 0.064 | rosiglitazone 0.007 | [6] -0.085 | [7] 0.239 | saracatinib 0.052 | sotrastaurin -0.009 | alvocidib -0.001 | Tubastatin A -0.021 | [8] 0.001 | defactinib -0.042 | rucaparib -0.006 | [9] -0.022 | encorafenib 0.024 | [10] -0.041

PRKAR1A (UniProt P10644)
active: [7] 0.705
inactive: [1] 0.213 | volasertib -0.054 | [2] -0.068 | epoxomicin -0.122 | [3] 0.071 | [4] 0.001 | [5] 0.023 | rosiglitazone -0.032 | [6] 0.132 | saracatinib -0.067 | sotrastaurin 0.105 | alvocidib 0.121 | Tubastatin A 0.007 | [8] 0.366 | defactinib 0.14 | rucaparib 0.13 | [9] 0.005 | encorafenib 0.073 | [10] -0.069

PPP1R35 (UniProt Q8TAP8)
inactive: [1] 0.062 | volasertib 0.101 | [2] -0.062 | epoxomicin 0.062 | [3] 0.009 | [4] 0.007 | [5] -0.004 | rosiglitazone 0.035 | [6] 0.027 | [7] -0.032 | saracatinib 0.034 | sotrastaurin -0.011 | alvocidib -0.03 | Tubastatin A 0.035 | [8] -0.029 | defactinib -0.007 | rucaparib 0.019 | [9] -0.109 | encorafenib 0.072 | [10] 0.052

PIP4K2C (UniProt Q8TBX8)
UniProt Q8TBX8, sequence (Q8TBX8 whole entry, looked up): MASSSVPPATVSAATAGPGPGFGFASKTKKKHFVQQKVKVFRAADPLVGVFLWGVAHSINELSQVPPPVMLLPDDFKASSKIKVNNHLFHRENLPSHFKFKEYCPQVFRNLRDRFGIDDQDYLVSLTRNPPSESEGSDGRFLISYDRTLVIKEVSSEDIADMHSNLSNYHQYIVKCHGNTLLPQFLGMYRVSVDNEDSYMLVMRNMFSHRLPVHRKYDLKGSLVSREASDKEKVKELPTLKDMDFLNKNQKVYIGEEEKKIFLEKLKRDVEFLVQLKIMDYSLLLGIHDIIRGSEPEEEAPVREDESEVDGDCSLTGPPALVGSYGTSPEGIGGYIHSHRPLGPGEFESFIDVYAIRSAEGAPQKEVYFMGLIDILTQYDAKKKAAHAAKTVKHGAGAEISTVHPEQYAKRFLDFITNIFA
inactive: [2] -0.096 | epoxomicin -0.022 | [3] 0.001 | [4] 0.05 | [5] -0.016 | rosiglitazone 0.046 | [6] 0.699 | [7] 0.384 | saracatinib -0.049 | sotrastaurin -0.035 | alvocidib 0.54 | Tubastatin A 0.133 | [8] 0.371 | defactinib 0.527 | rucaparib 0.011 | [9] -0.042 | encorafenib 0.051 | [10] -0.113
active: [1] 1.12 | volasertib 1.19

PLBD2 (UniProt Q8NHP8)
UniProt Q8NHP8, sequence (Q8NHP8 whole entry, looked up): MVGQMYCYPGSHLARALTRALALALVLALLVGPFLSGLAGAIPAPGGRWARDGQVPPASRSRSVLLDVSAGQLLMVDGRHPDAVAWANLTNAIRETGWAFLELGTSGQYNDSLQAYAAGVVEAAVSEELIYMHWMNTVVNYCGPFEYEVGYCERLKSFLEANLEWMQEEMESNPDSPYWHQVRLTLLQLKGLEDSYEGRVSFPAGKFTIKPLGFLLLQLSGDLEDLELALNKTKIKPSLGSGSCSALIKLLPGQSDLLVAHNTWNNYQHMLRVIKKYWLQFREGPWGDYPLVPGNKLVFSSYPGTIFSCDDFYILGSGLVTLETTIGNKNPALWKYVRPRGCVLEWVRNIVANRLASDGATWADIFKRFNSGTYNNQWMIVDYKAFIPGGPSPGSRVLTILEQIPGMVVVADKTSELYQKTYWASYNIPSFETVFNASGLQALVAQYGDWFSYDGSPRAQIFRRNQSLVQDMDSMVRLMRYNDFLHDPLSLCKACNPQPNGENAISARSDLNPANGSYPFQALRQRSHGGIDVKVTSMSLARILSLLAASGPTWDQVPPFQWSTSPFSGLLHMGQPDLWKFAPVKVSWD
active: volasertib -0.222
inactive: [1] -0.188 | [2] -0.034 | epoxomicin -0.015 | [3] 0.024 | [4] 0.029 | [5] 0.008 | rosiglitazone 0.009 | [6] -0.029 | [7] -0.21 | saracatinib 0.033 | sotrastaurin 0.031 | alvocidib 0.006 | Tubastatin A 0.01 | [8] 0.029 | defactinib -0.025 | rucaparib -0.115 | [9] -0.008 | encorafenib 0.005 | [10] 0.038

PBK (UniProt Q96KB5)
UniProt Q96KB5, sequence (Q96KB5 whole entry, looked up): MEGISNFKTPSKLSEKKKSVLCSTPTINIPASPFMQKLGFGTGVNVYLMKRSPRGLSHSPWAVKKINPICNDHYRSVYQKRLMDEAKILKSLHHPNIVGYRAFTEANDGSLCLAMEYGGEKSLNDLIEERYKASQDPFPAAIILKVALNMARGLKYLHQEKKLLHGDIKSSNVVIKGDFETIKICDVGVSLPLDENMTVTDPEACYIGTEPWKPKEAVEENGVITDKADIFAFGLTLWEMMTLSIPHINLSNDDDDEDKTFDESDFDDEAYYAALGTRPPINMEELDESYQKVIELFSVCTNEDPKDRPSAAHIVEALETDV
inactive: [1] -0.18 | [2] 0.121 | epoxomicin -0.005 | [3] -0.086 | [4] -0.026 | [5] 0.091 | rosiglitazone 0.092 | [6] 0.053 | [7] -0.187 | saracatinib 0.01 | sotrastaurin -0.205 | alvocidib -0.02 | Tubastatin A 0.089 | [8] 0.093 | defactinib -0.15 | rucaparib 0.187 | [9] 0.005 | encorafenib 0.198 | [10] -0.111
active: volasertib -0.601

PIK3C3 (UniProt Q8NEB9)
UniProt Q8NEB9, sequence (Q8NEB9 whole entry, looked up): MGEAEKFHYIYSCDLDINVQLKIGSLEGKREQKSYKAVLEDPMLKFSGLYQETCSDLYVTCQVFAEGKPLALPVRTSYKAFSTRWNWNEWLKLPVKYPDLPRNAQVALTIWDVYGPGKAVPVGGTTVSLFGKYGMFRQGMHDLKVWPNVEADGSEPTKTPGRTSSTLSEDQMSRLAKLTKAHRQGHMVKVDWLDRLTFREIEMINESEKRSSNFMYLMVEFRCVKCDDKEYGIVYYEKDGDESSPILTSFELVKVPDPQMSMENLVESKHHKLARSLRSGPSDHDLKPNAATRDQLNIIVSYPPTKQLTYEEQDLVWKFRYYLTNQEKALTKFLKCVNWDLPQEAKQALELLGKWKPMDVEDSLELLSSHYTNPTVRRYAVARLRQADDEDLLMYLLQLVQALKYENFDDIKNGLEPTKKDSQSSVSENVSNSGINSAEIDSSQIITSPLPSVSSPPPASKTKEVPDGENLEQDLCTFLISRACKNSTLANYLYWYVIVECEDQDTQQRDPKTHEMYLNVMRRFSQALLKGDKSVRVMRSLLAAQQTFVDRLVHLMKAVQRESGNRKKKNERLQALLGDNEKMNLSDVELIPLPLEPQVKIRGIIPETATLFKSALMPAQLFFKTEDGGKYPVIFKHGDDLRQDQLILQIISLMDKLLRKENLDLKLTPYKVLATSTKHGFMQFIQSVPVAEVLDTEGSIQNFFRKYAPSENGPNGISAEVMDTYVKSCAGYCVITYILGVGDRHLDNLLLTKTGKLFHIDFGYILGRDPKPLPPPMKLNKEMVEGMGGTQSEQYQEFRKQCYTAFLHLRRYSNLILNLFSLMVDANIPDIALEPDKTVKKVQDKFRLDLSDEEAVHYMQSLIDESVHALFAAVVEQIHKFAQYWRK
inactive: [1] 0.16 | volasertib 0.153 | [2] 0.023 | epoxomicin -0.071 | [3] 0.044 | [4] -0.117 | [5] -0.03 | rosiglitazone -0.022 | [6] 0.025 | [7] 0.015 | saracatinib -0.007 | sotrastaurin -0.039 | alvocidib 0.044 | Tubastatin A 0.027 | [8] -0.003 | defactinib -0.012 | rucaparib 0.25 | [9] 0.002 | encorafenib 0.05 | [10] -0.018

PRKACB isoform 2 (UniProt P22694)
inactive: [1] -0.025 | volasertib -0.031 | [2] 0.004 | epoxomicin -0.033 | [3] 0.008 | [4] -0.009 | [5] -0.048 | rosiglitazone 0.025 | [6] -0.042 | [7] -0.022 | saracatinib -0.013 | sotrastaurin -0.119 | alvocidib -0.014 | Tubastatin A -0.035 | [8] -0.101 | defactinib 0.004 | rucaparib 0.002 | [9] 0.018 | encorafenib 0.011 | [10] 0.022
